A selection: hits, their analogues and other compounds. The true share with any hit is near 13%.
USP30 inh: inhibitors of human USP30 deubiquitinase. Ubiquitin carboxyl-terminal hydrolase 30 (Homo sapiens), Q70CQ3. purified USP30, Ub-rhodamine cleavage fluorescence. inhibition, % at 25 µM. 5.3% of 47,000 active. AID 1645860, 2021
USP28 block: inhibitors of human USP28 deubiquitinase. Ubiquitin carboxyl-terminal hydrolase 28 (Homo sapiens), Q96RU2. purified USP28, Ub-rhodamine cleavage fluorescence, 30 min. inhibition, % at 25 µM. 3% of 47,000 active. AID 1645857, 2021
USP10 inh: inhibitors of human USP10 deubiquitinase. AID 1645856, 2021. 1.1% of 47,000 active. purified USP10, Ub-rhodamine fluorescence, 60 min. Ubiquitin carboxyl-terminal hydrolase 10 (Homo sapiens), Q14694. inhibition, % at 20 µM
USP8 block: inhibitors of human USP8 deubiquitinase; AID 1645853, 2021; Ubiquitin carboxyl-terminal hydrolase 8 (Homo sapiens), P40818; 4.2% of 47,000 active; inhibition, % at 20 µM; purified USP8, Ub-rhodamine cleavage fluorescence, 30 min
USP17 inh: inhibitors of human USP17 deubiquitinase | Ubiquitin carboxyl-terminal hydrolase 17-like protein 5 (Homo sapiens), A8MUK1 | purified USP17, Ub-rhodamine cleavage fluorescence, 3 h | inhibition, % at 50 µM | 6.5% of 47,000 active
OTUD3 block: inhibitors of human OTUD3 deubiquitinase | OTU domain-containing protein 3 (Homo sapiens), Q5T2D3 | purified OTUD3, Ub-rhodamine fluorescence, 2 h | inhibition, % at 25 µM | 0.7% of 47,000 active | AID 1645858, 2021
Target sequence (Q5T2D3 whole entry, looked up, the tested form may be a part): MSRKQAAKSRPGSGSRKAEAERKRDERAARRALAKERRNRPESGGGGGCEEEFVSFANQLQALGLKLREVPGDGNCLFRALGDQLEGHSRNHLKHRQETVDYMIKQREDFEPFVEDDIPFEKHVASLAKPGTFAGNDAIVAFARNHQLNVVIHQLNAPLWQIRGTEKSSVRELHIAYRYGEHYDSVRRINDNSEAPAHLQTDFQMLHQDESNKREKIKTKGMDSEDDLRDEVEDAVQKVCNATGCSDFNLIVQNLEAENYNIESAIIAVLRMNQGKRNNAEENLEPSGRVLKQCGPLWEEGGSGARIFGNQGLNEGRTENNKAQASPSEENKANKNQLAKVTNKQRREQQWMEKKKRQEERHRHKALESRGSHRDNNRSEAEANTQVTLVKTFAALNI
Each line names hits and unclear results; the compound was inactive in the other large screens. Cut-off read from the data, not from the text of the source: active = inhibition above about 30%; inactive = the rest.

Cc1cccc(C)c1NC(=O)c1ccn(COc2ccccc2)n1	USP28 block 36.0
CC(=O)Oc1cn(Cc2cccs2)c2nc(C)n3c4ccccc4nc3c12	none
Cc1ccc(NC(=O)c2noc3c2CCc2sccc2-3)nc1	USP8 block 47, USP17 inh 32
O=C(Nc1cccc(-c2nc3cnccc3o2)c1)c1ccc(Br)o1	USP30 inh 31, USP8 block 66
N#Cc1nc(-c2ccc(Cl)cc2)oc1NCc1ccccc1	none
Cc1nn(-c2ccc(F)cc2)c(C)c1S(=O)(=O)N1CCC(C)CC1	none
CSc1nc2ncn(CC(=O)Nc3cccc(Cl)c3)c(=O)c2s1	USP8 block 33, USP17 inh 60
COc1cc(NS(=O)(=O)c2ccc(NC(=O)COc3ccc(C)cc3Br)cc2)nc(OC)n1	USP30 inh 45.3, USP10 inh 38.0
O=C(Cc1ccccc1)Nc1cc(-c2nc3cnccc3o2)ccc1Cl	none
Cc1[nH]c(C(=O)Nc2ccccc2)c(C)c1S(=O)(=O)N1CCOCC1	none
Cc1cc(-c2cnc(NCCCN3CCOCC3)nc2-c2ccco2)on1	none
Cc1nn(-c2ccc(F)cc2)c(C)c1S(=O)(=O)N(C)Cc1ccccc1	none
O=C(Nc1ccc(Cl)cc1)C1Cn2ccnc2C2(CCN(C(=O)c3ccn[nH]3)CC2)O1 (centres undefined)	none
Cc1cccnc1NC(=O)c1noc2c1CCc1sccc1-2	none
Cc1cccc(C(C)C)c1NC(=O)Cn1c(COc2ccccc2)nc2ccccc21	none (no result: USP17 inh)
COc1ccccc1-c1noc(-c2nn(-c3ccc(C)c(C)c3)ccc2=O)n1	none
CC(=O)Nc1ccc(S(=O)(=O)Nc2ccc(OCc3ccccc3)cc2)cc1	none
O=C1CCN(c2ncnc3cc(-c4ccc(F)cc4)sc23)CC1	USP17 inh 31.3
O=C(N[C@@H]1CC[C@@H](Oc2ccccc2)[C@@H](O)[C@@H]1O)c1ccccc1	none
COc1ccccc1NC(=O)NCc1nc(-c2ccc(C(F)(F)F)cc2)no1	USP30 inh 46
Cc1cc2cc(CNc3ncnc4c3nnn4C)ccc2[nH]1	USP17 inh 49
COc1ccc(-c2csc(N(CCc3ccccc3)C(C)=O)n2)cc1	none
COc1ccccc1NC(=O)CSC1=NC2(CCCCC2)Nc2ccccc21	USP8 block 84.2, USP17 inh 53.8
COc1ccc(OCCCn2c(CNC(=O)c3ccco3)nc3ccccc32)cc1	USP30 inh 48, USP17 inh 41
Fc1ccc(Cc2nc(-c3ccn4cnnc4c3)no2)cc1	USP28 block 35.6
CCOC(=O)N1CCC(NC(=O)c2cc(C(=O)Nc3ccc(S(=O)(=O)N4CCCCC4)cc3)ccc2CO)CC1	USP30 inh 78.6, USP28 block 41.9, USP10 inh 31.8, USP17 inh 76.6, OTUD3 block 39.3
COc1ccc(S(=O)(=O)NCCC(=O)N2CCCC(c3nnc4ccccn34)C2)cc1 (centres undefined)	none
CCC(Cc1ccccc1)NC(=O)c1cc2sc(Cl)cc2n1C (centres undefined)	none
COc1cccc(CN2CCCn3c(nc4ccccc43)C2)c1	none
COc1ccc(NC(=O)c2[nH]nc3c2CCc2ccccc2-3)c(OC)c1	none
COc1ccc(NC(=O)c2nnn(-c3ccccc3)c2C)cc1OC	USP28 block 56
COc1ccc(/C=C/C(=O)Nc2ccc3nc(N4CCN(c5ncccn5)CC4)cc(C)c3c2)cc1	USP8 block 88.3, USP17 inh 43.3
Cc1ccc(C(C(=O)NC2CCCC2)N(Cc2ccccc2Cl)C(=O)c2ccco2)cc1 (centres undefined)	none
COc1ccc(C2=Nc3ccccc3SC(c3ccccc3)C2)cc1 (centres undefined)	USP8 block 41.3
Cc1nc(NCc2ccccc2F)ncc1C(=O)NCc1ccccc1	USP17 inh 46
Cc1ccc(-n2nnc(C(=O)Nc3ccccc3)c2C)cc1	USP17 inh 49
O=C(Nc1ccc(Cl)cn1)c1ccn(COc2ccccc2)n1	none
CCc1nnc(-c2cc(S(=O)(=O)N3CCN(c4ccccc4F)CC3)c[nH]2)o1	none
CN(C)c1cc(C2CCCN2C(=O)C2CN(S(C)(=O)=O)C2)ccn1 (centres undefined)	none
COc1ccc(-c2cn3cccnc3n2)cc1NC(=O)c1cccc(C)c1	none
O=C(Nc1ccc(F)cc1F)N1CCN(c2cc(-c3ccncc3)[nH]n2)CC1	USP30 inh 41 (no result: USP17 inh)
Cc1ccc(NC(=O)CC2=NC(=O)C(CC(=O)Nc3ccccc3C)S2)cc1 (centres undefined)	USP8 block 39
O=C(Nc1cccc(-c2nc3ncccc3o2)c1)c1cccc(-c2cc3ccccc3oc2=O)c1	USP30 inh 67.2, USP28 block 69.5, USP17 inh 68.0
Cc1cccc(C(=O)N2CCc3cc(-c4nc(NC(=O)CN5CCCC5)sc4C)ccc32)c1	USP17 inh 45
Cc1cccc(NC(=O)[C@@H]2CCCN2C2=NS(=O)(=O)c3ccccc32)c1C	USP30 inh 32, USP8 block 46, USP17 inh 35
O=C(CCc1cccnc1)N1CCC2(CCCN2Cc2ccccc2F)C1 (centres undefined)	none
CSc1ccc(CNC(=O)Cc2c(C)n[nH]c2C)cc1	USP30 inh 34
CCC(C)NC(=O)Cn1c(=O)[nH]c2c(-c3ccccc3)c[nH]c2c1=O (centres undefined)	USP17 inh 38.0 (no result: USP30 inh, USP28 block)
COc1ccc(S(=O)(=O)NCCSc2ccccc2)cc1Br	USP30 inh 37
COc1ccc(OCn2ccc(C(=O)Nc3cnn(C)c3C)n2)cc1	none (no result: USP17 inh)
Cc1ccc(NC(=O)Cn2c(Nc3ccc(F)cc3)nc(C)cc2=O)cc1	USP30 inh 67, USP17 inh 78
Cc1cc(O)c2c(C)c(CC(=O)N[C@@H](CCCNC(N)=O)C(=O)O)c(=O)oc2c1	none
CC1CCCN(C(=O)c2nnc(-c3ccc(S(=O)(=O)N(C)C)cc3)o2)C1 (centres undefined)	none
Cc1cccc(C)c1NC(=O)CSc1ncnc2c1cnn2-c1ccc(Cl)cc1	none
COC[C@H]1CCCN1C(=O)CC[C@H]1CNC(=O)[C@@H]2[C@@H](CCN2C(C)C)N1C	USP8 block 41
Cn1c(O)c(C2=Nc3ccccc3SC(c3ccc(Cl)cc3)C2)c(=O)n(C)c1=O (centres undefined)	none
CCC(=O)N(C1CCOCC1)C1CCN(S(=O)(=O)c2ccc(Cl)cc2)CC1	none
CC(=O)N1CC[C@@H](CC(=O)O)[C@@H](CC2=NCCc3ccc(C(C)(C)C)cc32)C1	none

Screening data from PubChem BioAssay.
